# Hit rate of the full screen: of about 11,000 compounds, about 310 (2.8%) were called active. Rule as the data show it: active = activity change below about -85%; inactive = the rest. The entries come from a sample that favours actives as a whole.
# Test system: intestinal alkaline phosphatase [Mus musculus]
# Assay: mouse intestinal phosphatase enzyme activation – biochemical, luminescence, single concentration, confirmation (AID 434970)
# Details: purified mouse IAP, CDP-Star luminescence, 30 min, at 10 µM; activation factor: measured here: IAP activation factor, stronger effect = higher value; activity change, negative = activation: stronger effect = lower value
SMILES,activation factor,"activity change, negative = activation"
CC(C)=CCC/C(C)=C/CNC(=O)C[C@H]1C[C@H](C(=O)N(C(C)C)C(C)C)[C@@]2(C)c3[nH]c4cc(-c5ccco5)ccc4c3CCN2C1=O,1.39,-39.4% (inactive)
CC(NC(=S)Nc1ccc(S(=O)(=O)N2CCOCC2)cc1)C1CC2CCC1C2 (centres undefined),2.45,-145% (active)
Cc1csc(NC(=O)Nc2cccc(Cl)c2)n1,1.11,-11.1% (inactive)
CCc1cccc(CC)c1NC(=O)CSc1nc2ccc(N3C(=O)C4C5C=CC(C5)C4C3=O)cc2s1 (centres undefined),0.959,4.1% (inactive)
CC(=O)NC(NC(=S)Nc1ccc(N=Nc2ccccc2C)cc1C)C(Cl)(Cl)Cl (centres undefined),0.848,15.2% (inactive)
COC(=O)c1oc2ccc(Cl)cc2c1N,0.915,8.55% (inactive)
O=C(CSc1nnc(C2CC2)n1Cc1ccccc1)N1CCN(S(=O)(=O)c2ccccc2)CC1,1.04,-4.25% (inactive)
CC(C)C(=O)Nc1nnc(SCC(=O)NCc2cccs2)s1,0.976,2.4% (inactive)
CNC[C@@H]1Oc2ccc(NC(=O)Nc3ccccc3)cc2C(=O)N([C@@H](C)CO)C[C@H]1C,1.61,-61.5% (inactive)
CC(=O)NCC(=O)N(c1c(C)n(C)n(-c2ccccc2)c1=O)C1(C(=O)NC2CCCC2)CCCCC1,0.98,2.05% (inactive)
O=C(Nc1nc(-c2ccccc2)cs1)NC1CCCCC1,1.61,-61.4% (inactive)
Cc1cc(C)cc(NC(=O)Nc2ccc(N3CCCCC3)cc2)c1,1.16,-15.9% (inactive)
COc1ccc(C2=NOC(Cn3nc(-c4ccccc4)cc3C(=O)NCc3cccs3)C2)cc1 (centres undefined),1.82,-81.5% (inactive)
CC(=O)c1ccc2c(c1)N(C)c1ccccc1S2,0.875,12.5% (inactive)
COC(=O)c1ccc(NC(=S)NC2CCc3ccccc32)cc1 (centres undefined),1.51,-50.8% (inactive)
COc1ccccc1/C=C/CN1CCC(n2nccc2NC(=O)CCc2ccccc2)CC1,2.21,-121% (active)
CCc1ccc(NC(=O)NC2CCCCCCC2)cc1,3.13,-213% (active)
COc1ccc(N2CCN(C(=O)Nc3cccc(C(F)(F)F)c3)CC2)cc1,1.14,-14.2% (inactive)
Cc1cccc(NC(=S)NC2CC3CCCC(C2)N3CC(C)C)c1 (centres undefined),2.45,-145% (active)
O=C(CN1N=C(C(F)(F)F)CC1(O)c1ccc([N+](=O)[O-])cc1)c1ccccc1 (centres undefined),1.07,-7.45% (inactive)
Cn1cc(NC(=O)Nc2ccc(C(F)(F)F)cc2)c(C(F)(F)F)n1,1.86,-86.1% (inactive)

SMILES,activation factor,"activity change, negative = activation"
O=C(NCC1CCN(Cc2ccccc2F)CC1)Nc1cccc(Br)c1,2.05,-105% (active)
FC(F)Sc1ccc(NC(=S)NCC2CCCCC2)cc1,1.45,-44.6% (inactive)
O=C(Nc1ccccc1)Nc1cccc(C(F)(F)F)c1,1.82,-82.1% (inactive)
Cc1ccc(CNC(=O)/C(C#N)=C\c2ccc(N(C)C)cc2)cc1,0.817,18.4% (inactive)
O=C(Nc1ccc(Cl)c(Cl)c1)Nc1ccc(Br)cc1F,2.24,-124% (active)
S=C(Nc1ccc(Cl)c(Cl)c1)NC1CCN(Cc2ccccc2)CC1,1.63,-62.7% (inactive)
CC(C)C(=O)Nc1cccc(C(=O)Nc2ccc3c(c2)OCO3)c1,0.972,2.8% (inactive)
S=C(NCc1ccccc1)NC1CCCc2ccccc21 (centres undefined),1.87,-86.8% (inactive)
COc1cccc(NC(=O)CCN2CCN(c3ccccc3F)CC2)c1,1.09,-8.65% (inactive)
COc1ccc(S(=O)(=O)N(C)C[C@H]2Oc3ccc(NC(=O)Nc4ccccc4)cc3C(=O)N([C@H](C)CO)C[C@@H]2C)cc1,2.15,-115% (active)
COc1ccc(NC(=O)N(C)C[C@H]2Oc3ccc(NC(=O)Nc4ccc(C(F)(F)F)cc4)cc3C(=O)N([C@H](C)CO)C[C@@H]2C)cc1,1.75,-75.5% (inactive)
CN(C)S(=O)(=O)Oc1cccc(C(=O)Nc2ccc(Cl)cc2)c1,0.992,0.85% (inactive)
CC(C)(C)c1ccc(OCc2nc(-c3ccccn3)no2)c(Br)c1,0.924,7.55% (inactive)
CCOc1ccc(CCNC(=O)c2cc(-c3ccccc3)c(N3CCOCC3)s2)cc1OCC,1.74,-73.9% (inactive)
O=C(CN1CCN(Cc2ccc(Cl)cc2)CC1)N/N=C/c1ccncc1,0.975,2.5% (inactive)
CC1(C)CC(=O)C2=C(C1)N=c1s/c(=C/c3ccc(F)c(F)c3)c(=O)n1C2c1ccc(F)cc1 (centres undefined),0.856,14.4% (inactive)
COC(=O)c1cccc(NC(=O)Nc2ccc(Cl)c(Cl)c2)c1,1.89,-88.6% (inactive)
Cc1cc(NC(=O)Nc2ccc(Cl)c(Cl)c2)n(-c2ccccc2)n1,2.79,-179% (active)
CCCCOC(=O)c1ccc(NC(=O)Nc2ccc(OC)c(OC)c2)cc1,1.64,-63.5% (inactive)
C#CCOCCOCCOCCNc1nc(N2CCN(C(=O)CCCCCCCCCCNC(=O)[C@H](CCCCN)n3cc(C)nn3)CC2)nc(N2CCN(C(=O)CCCCCCCCCCNC(=O)[C@@H]([C@H](C)CC)n3cc(CCCCCN)nn3)CC2)n1,3.63,-263% (active)
CCOC(=O)c1ccc(NC(=O)Nc2ccc3c(c2)OCCO3)cc1,2.06,-106% (active)

SMILES,activation factor,"activity change, negative = activation"
C=CCONC(=O)Cc1ccccc1,1.1,-9.55% (inactive)
COc1ccccc1C(=O)N1CCN=C1c1ccccc1,0.974,2.55% (inactive)
COc1cccc(-c2cc(C(=O)Nc3cc(C)nn3-c3ccccc3)no2)c1,1.1,-10.2% (inactive)
COc1ccccc1CNC(=O)CCCOc1cc(=O)n(C)c2ccccc12,0.997,0.3% (inactive)
CCOC(=O)C1C(C(=O)OC)=C(C2=CCCCC2)c2ccccc2N1S(=O)(=O)C(F)(F)F (centres undefined),0.97,3% (inactive)
S=C(NCCC(c1ccccc1)c1ccccc1)Nc1cccc(Cl)c1,3.74,-274% (active)
O=C(OCn1nnc2ccccc2c1=O)C1CCN(S(=O)(=O)c2cccs2)CC1,0.919,8.05% (inactive)
COc1ccccc1NS(=O)(=O)c1ccc(C)c(C(N)=O)c1,0.925,7.5% (inactive)
CCSc1nnc(NC(=O)CCNS(=O)(=O)c2cc(Br)cnc2N)s1,0.825,17.4% (inactive)
O=C(Nc1ccc2c(c1)CCC2)Nc1ccccc1F,1.69,-68.5% (inactive)
S=C(NCc1ccccc1)Nc1ccc(Oc2ccccc2)cc1,1.49,-49% (inactive)
CCOc1ccc(C2N(c3cc(C)on3)C(=O)C3CCCN32)cc1OC (centres undefined),1.05,-5.3% (inactive)
COC(=O)[C@@]1(C)[C@H]2C(=O)N(Cc3ccccc3)C(=O)[C@H]2[C@H]2CN=C(SC)N21,1.09,-9.05% (inactive)
CC(C)c1ccc(N(CC(=O)Nc2ccc(S(=O)(=O)N3CCOCC3)cc2)S(C)(=O)=O)cc1,1.12,-12.1% (inactive)
Cc1cc(C)cc(NC(=O)Nc2ccc(-n3ccc(C(F)(F)F)n3)cc2)c1,2.36,-136% (active)
Cc1cc(C)cc(NC(=O)NC2CCN(CC(=O)Nc3cccc(Cl)c3C)CC2)c1,1.68,-68.1% (inactive)
CCCN(/C=N/c1sc2c(c1C#N)CCCCC2)CCC,0.953,4.7% (inactive)
COc1ccccc1NC(=O)c1cc(S(=O)(=O)N2CCOCC2)ccc1Cl,0.877,12.2% (inactive)
CCOc1ccc(Br)cc1S(=O)(=O)Nc1ccccc1N1CCOCC1,0.919,8.1% (inactive)
CC(CN1CCN(C)CC1)OC(=O)c1ccc(Cl)cc1 (centres undefined),0.929,7.05% (inactive)
O=C1c2ccccc2[C@@H]2C[C@@H](O)[C@H](Nc3cccc(Cl)n3)CCN12,1.01,-0.85% (inactive)

SMILES,activation factor,"activity change, negative = activation"
CCOc1ccccc1NC(=O)N1C2CCCC1CC(NC(=O)C1CC1)C2 (centres undefined),1.05,-5.1% (inactive)
CN1CCN(c2ccc(Cl)cc2NC(=O)c2ccc(S(=O)(=O)N3CCCCCC3)cc2)CC1,0.982,1.75% (inactive)
Cc1ccc(C(=O)O)cc1S(=O)(=O)N1CCSCC1,0.916,8.35% (inactive)
COc1ccc(NC(=O)NC2CC3CCCC(C2)N3Cc2ccccc2)cc1 (centres undefined),2.71,-171% (active)
COc1ccc(CNC(=O)Nc2cccc(C(F)(F)F)c2)cc1OC,2.21,-121% (active)
Cc1ccc(NC(=O)NCC2CCN(Cc3cccc(Cl)c3)CC2)c(Cl)c1,2.2,-120% (active)
C=CCn1c(Br)nc2c1c(=O)[nH]c(=O)n2C,0.97,2.95% (inactive)
Fc1ccc(CNC(=S)Nc2cccc(C(F)(F)F)c2)cc1,1.28,-27.5% (inactive)
Cc1cccc(NC(=O)CC2NC3CCCCC3NC2=O)c1 (centres undefined),0.974,2.55% (inactive)
CN=C1N(C)C[C@@H]2[C@@H]3C(=O)N(Cc4ccccc4)C(=O)[C@@H]3[C@](Cc3ccccc3)(C(=O)OC)N12,1.16,-16.1% (inactive)
CCCOc1ccc(C(=O)NCCO)cc1,1.01,-1.1% (inactive)
O=C(NCCSCc1ccco1)Nc1cc(Cl)cc(Cl)c1,1.27,-27.2% (inactive)
Cc1cccc(NC(=O)Nc2ccc3c(c2)CCC3)c1,1.41,-41.4% (inactive)
C[C@H](CO)N1C[C@H](C)[C@@H](CN(C)C(=O)Nc2ccccc2)Oc2ccc(NC(=O)NC3CCCCC3)cc2C1=O,1.47,-46.7% (inactive)
O=C(Nc1ccc(F)cc1F)Nc1csc2ccccc12,1.77,-77.3% (inactive)
O=C(c1cc(NC(=O)C23CC4CC(CC(C4)C2)C3)cc(NC(=O)C23CC4CC(CC(C4)C2)C3)c1)N1CCCCC1,2.06,-106% (active)
COc1ccc(C2CC(c3ccccc3F)=NN2c2ccc(S(N)(=O)=O)cc2)cc1 (centres undefined),2.13,-113% (active)
COc1ccc(NC(=O)NC23CC4(C)CC(C)(CC(C)(C4)C2)C3)cc1,2.08,-108% (active)
O=C(Cn1cc(C(=O)c2ccco2)c2ccccc21)NCc1ccco1,0.907,9.3% (inactive)

# — PubChem BioAssay AID434970 (Sanford-Burnham Center for Chemical Genomics, 2010)
